Experimental data as given in PubChem BioAssay (EPA / NIEHS).
“And” between values parts separate entries of the source, which are not always exact repeats. Equal entries are not always repeated. Some compounds were tested as several samples or in several runs, with calls that do not always agree. The source made the active and inactive calls. Rule for the calls: active = hit-call score of the fitted dose curve at least 0.9, where 1 is the maximum; inactive = score below 0.9.

How the values were obtained:
[1] = biological target: Bile acid receptor (Homo sapiens) (UniProt Q96RI1); assay: ATG_IR1_CIS: Attagene CIS-FACTORIAL HepG2 Assay for human Nuclear Receptor Subfamily 1 Group H Member 4 (NR1H4), IR1 submotif (AID 2282946); settings: IR1 reporter transcription, actives raise or lower the signal
Outline: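 Fluorescence of capillary-separated, HpaI-digested RT-PCR reporter products gave IR1-element mRNA induction in HepG2 cells 24 h after dosing. Endogenous transcription factors drove the cis-regulated reporters; activity was fitted bidirectionally against DMSO.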

[2] = ATG_GRE_CIS: Attagene CIS-FACTORIAL HepG2 Assay for human Glucocorticoid Response Elements (GRE) (AID 2282947); settings: HepG2 GRE cis-reporter, Attagene multiplex mRNA; actives raise or lower the signal
Outline: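 Fluorescence intensity of reporter-specific cDNA fragments, separated by capillary electrophoresis, provides the signal. Constructs carry cis-regulating promoters in transiently transfected HepG2 liver cells; 24 h incubation; fitting is bidirectional against DMSO.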

[3] = ATG_ISRE_CIS: Attagene CIS-FACTORIAL HepG2 Assay for human Interferon Regulatory Factor 1 (IRF1) binding to an Interferon-Stimulated Response Element (ISRE) (AID 2282948); settings: HepG2 ISRE cis-reporter (Attagene), mRNA transcription readout; actives raise or lower the signal
Outline: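 Uses HepG2 liver cells transfected with cis-regulated reporters and measures mRNA 24 h post-dosing through RT-PCR, primer-extension labelling and capillary electrophoresis, with DMSO as negative control.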

[4] = ATG_M_32_CIS: Attagene CIS-FACTORIAL HepG2 Assay for M32 Transcription Factor (Internal Marker) (AID 2282949); settings: HepG2 Attagene cis-factorial M32 reporter, mRNA; actives raise or lower the signal;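 note: background control marker of the multiplexed CIS panel rather than a real target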
Outline: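 HepG2 human liver cells transiently transfected with cis-promoter-driven multiple reporter transcription units, dosed 24 h. Reporter mRNA quantified by RT-PCR, FAM-labelled primer extension, HpaI digest and capillary electrophoresis; bidirectional fit versus DMSO baseline.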

[5] = ATG_M_06_CIS: Attagene CIS-FACTORIAL HepG2 Assay for M06 Transcription Factor (Internal Marker) (AID 2282950); settings: HepG2 Attagene CIS-FACTORIAL M06 internal marker reporter; actives raise or lower the signal
Outline: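 One of many multiplexed endpoints: HepG2 reporter mRNA after 24 h dosing, detected by RT-PCR and capillary electrophoresis fluorescence; gain or loss of signal analysed against DMSO.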

[6] = biological target: Hypoxia-inducible factor 1-alpha (Homo sapiens) (UniProt Q16665); assay: ATG_HIF1a_CIS: Attagene CIS-FACTORIAL HepG2 Assay for human Hypoxia Inducible Factor 1 (HIF1A) (AID 2282951); settings: HepG2 Attagene cis-factorial HIF1a reporter transcription; actives raise or lower the signal
Outline: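 HepG2 cells transiently transfected with multiple cis-regulated reporter transcription units measure endogenous transcription factor activity. After 24 h exposure, reporter mRNA is quantified by RT-PCR with 6-FAM labelling, HpaI digestion and capillary electrophoresis. Bidirectional fitting against DMSO.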

[7] = biological target: Hepatocyte nuclear factor 6 (Homo sapiens) (UniProt Q9UBC0); assay: ATG_HNF6_CIS: Attagene CIS-FACTORIAL HepG2 Assay for human Hepatocyte Nuclear Factor 6 (HNF6) (AID 2282952); settings: HepG2 Attagene cis-factorial HNF6 reporter transcription; actives raise or lower the signal
Outline: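 Endogenous transcription factor activity in human HepG2 liver cells was captured through cis-regulated reporter constructs. After 24 h treatment, reporter mRNA was measured by RT-PCR with capillary electrophoresis, and activity was fitted in both directions relative to DMSO.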

[8] = biological target: Heat shock factor protein 1 (Homo sapiens) (UniProt Q00613); assay: ATG_HSE_CIS: Attagene CIS-FACTORIAL HepG2 Assay for human Heat Shock Transcription Factor 1 (HSE) (AID 2282953); settings: HepG2 HSE cis-reporter, Attagene RNA transcription; actives raise or lower the signal
Outline: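 Using HepG2 with transfected cis-driven reporter constructs, compound effects on endogenous factor activity are scored as reporter mRNA change at 24 h. Detection: RT-PCR, HpaI digestion, capillary electrophoresis; bidirectional fitting to DMSO.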

[9] = ATG_MRE_CIS: Attagene CIS-FACTORIAL HepG2 Assay for human Metal Responsive Element (MRE) (AID 2282954); settings: HepG2 MRE cis-reporter transcription, Attagene multiplex; actives raise or lower the signal
Outline: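 Measured here is mRNA induction from an MRE cis-element reporter in HepG2 after 24 h, quantified by fluorescence of labelled RT-PCR products on capillary electrophoresis; gain- and loss-of-signal fits use DMSO as baseline.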

[10] = biological target: Paired box protein Pax-6 (Homo sapiens) (UniProt P26367); assay: ATG_Pax6_CIS: Attagene CIS-FACTORIAL HepG2 Assay for human Paired Box 6 (PAX6) (AID 2282956); settings: HepG2 CIS-FACTORIAL PAX6 reporter transcription, RNA readout; actives raise or lower the signal
Outline: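 DMSO-referenced bidirectional fits of reporter mRNA fluorescence; HepG2 with transient cis-promoter MRTUs, 24 h post-dose, RT-PCR plus capillary electrophoresis detection.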

[11] = ATG_PPRE_CIS: Attagene CIS-FACTORIAL HepG2 Assay for human Peroxisome Proliferator-activated Response Element (PPRE) (AID 2282958); settings: HepG2 PPRE cis-element reporter, Attagene transcription factor profiling; actives raise or lower the signal
Outline: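 HepG2 cells are transiently transfected with multiplexed cis-promoter reporter units to report endogenous PPAR activity. After 24 h dosing, reporter mRNA is read by RT-PCR and capillary electrophoresis. Fitting is bidirectional against DMSO.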

[12] = ATG_RORE_CIS: Attagene CIS-FACTORIAL HepG2 Assay for human RAR-related Orphan Receptor Element (RORE) (AID 2282959); settings: HepG2 Attagene cis-factorial RORE reporter, mRNA; actives raise or lower the signal
Outline: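 HepG2 cells carrying transiently transfected cis-regulated reporter units; RORE-driven reporter mRNA quantified 24 h post-dosing by RT-PCR, 6-FAM primer extension, HpaI digestion and capillary electrophoresis. Bidirectional fit versus DMSO.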

[13] = ATG_Sox_CIS: Attagene CIS-FACTORIAL HepG2 Assay for human SRY-box transcription factor (SOX) (AID 2282960); settings: HepG2 Attagene cis-factorial SOX reporter, mRNA; actives raise or lower the signal
Outline: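 HepG2 cells transiently transfected with multiple cis-regulated reporter units, then dosed for 24 h. Reporter mRNA quantified by RT-PCR, fluorescent labelling, HpaI digestion and capillary electrophoresis; bidirectional fit versus DMSO.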

[14] = biological target: Transcription factor Sp1 (Homo sapiens) (UniProt P08047); assay: ATG_Sp1_CIS: Attagene CIS-FACTORIAL HepG2 Assay for human Specificity Protein 1 (Sp1) (AID 2282961); settings: HepG2 Sp1 cis-reporter transcription, actives raise or lower the signal
Outline: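 HepG2 cells transiently transfected with multiplexed cis-regulated reporter constructs, chemical exposure 24 h. Reporter mRNA quantified by RT-PCR with capillary electrophoresis; bidirectional fit relative to DMSO.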

[15] = ATG_SREBP_CIS: Attagene CIS-FACTORIAL HepG2 Assay for human Sterol Regulatory Element Binding (SREBP) (AID 2282962); settings: HepG2 Attagene cis-factorial SREBP reporter, mRNA; actives raise or lower the signal
Outline: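 In this cis-format assay, HepG2 liver cells express reporters controlled by promoter elements responsive to native transcription factors. Exposure lasts 24 h; reporter mRNA fluorescence from capillary electrophoresis gives the signal, fitted bidirectionally against DMSO.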

[16] = biological target: Signal transducer and activator of transcription 3 (Homo sapiens) (UniProt P40763); assay: ATG_STAT3_CIS: Attagene CIS-FACTORIAL HepG2 Assay for human Signal Transducer and Activator of Transcription 3 (STAT3) (AID 2282963); settings: HepG2, Attagene cis-factorial STAT3 reporter transcription; actives raise or lower the signal
Outline: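 Fluorescence intensity of 6-FAM-labelled reporter fragments, separated by capillary electrophoresis after RT-PCR, gave the signal. Cells were HepG2 transfected with cis-element reporter units and treated 24 h; fitting was bidirectional relative to DMSO.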

[17] = ATG_TA_CIS: Attagene CIS-FACTORIAL HepG2 Assay for human TA Basal Promoter (AID 2282964); settings: HepG2 Attagene CIS-factorial TA basal promoter reporter; actives raise or lower the signal
Outline: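 Transient MRTU transfection of HepG2 preceded 24 h compound exposure. Reporter mRNA levels were then read by RT-PCR with capillary electrophoresis, and this background-control endpoint was fitted bidirectionally to DMSO.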

[18] = ATG_TCF_b_cat_CIS: Attagene CIS-FACTORIAL HepG2 Assay for human T-Cell-Factor with beta-catenin (TCF/b-cat) (AID 2282965); settings: HepG2 TCF/beta-catenin cis-reporter transcription, actives raise or lower the signal
Outline: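 HepG2, transient MRTU transfection, cis-element-driven reporters (endogenous TFs). 24 h compound exposure. Readout: reporter mRNA by RT-PCR + 6-FAM primer extension, HpaI digest, capillary electrophoresis. Gain/loss fit vs DMSO baseline.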

[19] = ATG_PBREM_CIS: Attagene CIS-FACTORIAL HepG2 Assay for human Phenobarbital-responsive Enhancer Module (PBREM) (AID 2282955); settings: HepG2 PBREM cis-reporter, Attagene multiplexed transcription; actives raise or lower the signal
Outline: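 HepG2 cells transiently transfected with multiple cis-regulated reporter units measure endogenous transcription factor activity; 24 h compound exposure. Reporter mRNA quantified by RT-PCR, fluorescent labelling, HpaI digestion and capillary electrophoresis; bidirectional fit versus DMSO.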

[20] = ATG_PXRE_CIS: Attagene CIS-FACTORIAL HepG2 Assay for human Pregnane X Receptor Element (PXRE) (AID 2282957); settings: HepG2 Attagene CIS-FACTORIAL PXRE reporter, mRNA; actives raise or lower the signal
Outline: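 Endogenous transcription factor activity in HepG2 was gauged through induction of reporter mRNA driven by a cis-regulating promoter element, sampled 24 h post-treatment. Activity was fitted in both directions against DMSO negative control.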

Measured: AC50

Sequence of Heat shock factor protein 1 (Homo sapiens) (Q00613 whole entry, looked up): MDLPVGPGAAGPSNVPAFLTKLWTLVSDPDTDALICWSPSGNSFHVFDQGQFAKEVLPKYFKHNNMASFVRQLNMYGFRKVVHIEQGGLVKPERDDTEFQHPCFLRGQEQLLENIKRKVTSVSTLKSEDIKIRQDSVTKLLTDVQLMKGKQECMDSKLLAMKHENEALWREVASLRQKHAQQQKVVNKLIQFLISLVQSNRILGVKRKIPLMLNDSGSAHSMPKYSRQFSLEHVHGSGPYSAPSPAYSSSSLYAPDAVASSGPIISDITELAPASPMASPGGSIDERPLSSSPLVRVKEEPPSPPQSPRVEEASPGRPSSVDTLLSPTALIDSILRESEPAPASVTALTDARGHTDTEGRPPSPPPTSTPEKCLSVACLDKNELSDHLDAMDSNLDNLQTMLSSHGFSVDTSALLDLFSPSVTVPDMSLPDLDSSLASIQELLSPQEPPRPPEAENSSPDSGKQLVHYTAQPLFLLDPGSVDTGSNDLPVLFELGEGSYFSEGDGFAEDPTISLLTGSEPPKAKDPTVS
Sequence of Paired box protein Pax-6 (Homo sapiens) (P26367 whole entry, looked up): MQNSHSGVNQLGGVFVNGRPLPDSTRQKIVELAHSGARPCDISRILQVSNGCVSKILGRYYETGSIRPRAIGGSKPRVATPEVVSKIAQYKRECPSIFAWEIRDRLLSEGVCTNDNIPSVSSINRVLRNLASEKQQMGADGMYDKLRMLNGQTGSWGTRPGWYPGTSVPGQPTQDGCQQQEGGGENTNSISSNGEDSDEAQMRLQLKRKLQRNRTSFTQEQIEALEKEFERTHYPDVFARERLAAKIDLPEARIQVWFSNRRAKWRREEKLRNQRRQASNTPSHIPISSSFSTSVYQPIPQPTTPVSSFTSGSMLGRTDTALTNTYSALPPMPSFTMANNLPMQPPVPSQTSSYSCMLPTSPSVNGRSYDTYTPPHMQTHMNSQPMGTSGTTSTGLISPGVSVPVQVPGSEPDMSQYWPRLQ
Sequence of Transcription factor Sp1 (Homo sapiens) (P08047 whole entry, looked up): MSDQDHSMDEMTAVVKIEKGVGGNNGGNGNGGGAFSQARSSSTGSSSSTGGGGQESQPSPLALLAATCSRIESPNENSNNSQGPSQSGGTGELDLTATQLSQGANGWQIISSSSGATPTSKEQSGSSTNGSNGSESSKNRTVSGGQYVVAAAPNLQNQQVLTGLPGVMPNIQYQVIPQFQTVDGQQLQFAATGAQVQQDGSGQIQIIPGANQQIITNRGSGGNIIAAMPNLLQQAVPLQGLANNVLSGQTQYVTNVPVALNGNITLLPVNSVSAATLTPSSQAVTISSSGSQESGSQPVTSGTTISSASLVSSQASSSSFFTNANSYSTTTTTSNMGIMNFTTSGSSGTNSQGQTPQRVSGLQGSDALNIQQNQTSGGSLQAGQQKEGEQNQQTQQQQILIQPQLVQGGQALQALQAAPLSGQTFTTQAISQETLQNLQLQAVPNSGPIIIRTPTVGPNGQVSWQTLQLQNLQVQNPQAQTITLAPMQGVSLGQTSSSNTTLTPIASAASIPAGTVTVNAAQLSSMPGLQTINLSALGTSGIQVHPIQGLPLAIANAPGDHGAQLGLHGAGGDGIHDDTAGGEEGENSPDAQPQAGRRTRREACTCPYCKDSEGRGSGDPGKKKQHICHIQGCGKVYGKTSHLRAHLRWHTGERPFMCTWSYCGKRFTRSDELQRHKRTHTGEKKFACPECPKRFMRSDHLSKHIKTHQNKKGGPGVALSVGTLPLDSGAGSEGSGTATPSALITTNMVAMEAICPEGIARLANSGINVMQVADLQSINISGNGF
Sequence of Signal transducer and activator of transcription 3 (Homo sapiens) (P40763 whole entry, looked up, the tested form may be a part): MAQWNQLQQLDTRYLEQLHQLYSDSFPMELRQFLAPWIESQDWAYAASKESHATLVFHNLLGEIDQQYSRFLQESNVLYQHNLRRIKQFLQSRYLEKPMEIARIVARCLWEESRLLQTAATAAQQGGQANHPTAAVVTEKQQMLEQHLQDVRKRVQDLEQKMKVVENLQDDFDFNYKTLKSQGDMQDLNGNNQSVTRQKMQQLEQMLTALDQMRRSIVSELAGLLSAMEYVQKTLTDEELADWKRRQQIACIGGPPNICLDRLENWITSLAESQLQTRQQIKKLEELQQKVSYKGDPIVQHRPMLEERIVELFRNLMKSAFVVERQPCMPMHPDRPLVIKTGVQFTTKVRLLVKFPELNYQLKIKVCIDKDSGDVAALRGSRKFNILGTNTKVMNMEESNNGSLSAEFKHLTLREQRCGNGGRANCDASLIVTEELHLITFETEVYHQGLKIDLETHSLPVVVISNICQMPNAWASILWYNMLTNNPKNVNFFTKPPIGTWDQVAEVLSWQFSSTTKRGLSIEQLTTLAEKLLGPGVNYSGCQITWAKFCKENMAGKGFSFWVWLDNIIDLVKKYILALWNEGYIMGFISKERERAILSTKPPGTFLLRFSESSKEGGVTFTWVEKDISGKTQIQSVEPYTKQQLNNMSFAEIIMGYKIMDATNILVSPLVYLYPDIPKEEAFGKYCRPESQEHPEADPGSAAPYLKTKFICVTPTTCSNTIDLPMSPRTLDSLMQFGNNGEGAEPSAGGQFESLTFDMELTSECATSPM
Sequence of Bile acid receptor (Homo sapiens) (Q96RI1 whole entry, looked up): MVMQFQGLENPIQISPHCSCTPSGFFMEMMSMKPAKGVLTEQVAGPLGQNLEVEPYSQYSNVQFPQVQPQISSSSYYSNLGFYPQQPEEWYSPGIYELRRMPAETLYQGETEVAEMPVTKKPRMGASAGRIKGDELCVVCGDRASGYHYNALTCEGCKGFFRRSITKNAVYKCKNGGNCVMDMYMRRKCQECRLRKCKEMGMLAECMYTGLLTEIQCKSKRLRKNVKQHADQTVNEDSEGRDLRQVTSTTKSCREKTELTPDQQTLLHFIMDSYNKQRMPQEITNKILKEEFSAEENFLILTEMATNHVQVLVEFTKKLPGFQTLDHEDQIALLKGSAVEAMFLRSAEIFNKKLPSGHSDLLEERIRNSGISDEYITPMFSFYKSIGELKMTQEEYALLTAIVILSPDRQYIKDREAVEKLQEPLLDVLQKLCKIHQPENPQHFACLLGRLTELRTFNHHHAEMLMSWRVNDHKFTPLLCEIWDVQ
Sequence of Hepatocyte nuclear factor 6 (Homo sapiens) (Q9UBC0 whole entry, looked up): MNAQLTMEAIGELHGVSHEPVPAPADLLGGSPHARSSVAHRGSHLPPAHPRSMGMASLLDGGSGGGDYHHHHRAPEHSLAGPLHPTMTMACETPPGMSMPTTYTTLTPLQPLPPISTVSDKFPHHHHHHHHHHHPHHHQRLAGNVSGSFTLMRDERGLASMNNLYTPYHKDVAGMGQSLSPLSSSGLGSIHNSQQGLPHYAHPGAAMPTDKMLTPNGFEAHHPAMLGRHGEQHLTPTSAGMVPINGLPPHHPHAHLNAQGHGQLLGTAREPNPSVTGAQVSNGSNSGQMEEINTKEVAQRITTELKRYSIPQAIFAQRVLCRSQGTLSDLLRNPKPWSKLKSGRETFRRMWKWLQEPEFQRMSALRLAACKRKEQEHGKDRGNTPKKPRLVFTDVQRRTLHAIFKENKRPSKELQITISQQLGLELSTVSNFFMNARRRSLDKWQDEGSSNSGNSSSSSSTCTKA
Sequence of Hypoxia-inducible factor 1-alpha (Homo sapiens) (Q16665 whole entry, looked up): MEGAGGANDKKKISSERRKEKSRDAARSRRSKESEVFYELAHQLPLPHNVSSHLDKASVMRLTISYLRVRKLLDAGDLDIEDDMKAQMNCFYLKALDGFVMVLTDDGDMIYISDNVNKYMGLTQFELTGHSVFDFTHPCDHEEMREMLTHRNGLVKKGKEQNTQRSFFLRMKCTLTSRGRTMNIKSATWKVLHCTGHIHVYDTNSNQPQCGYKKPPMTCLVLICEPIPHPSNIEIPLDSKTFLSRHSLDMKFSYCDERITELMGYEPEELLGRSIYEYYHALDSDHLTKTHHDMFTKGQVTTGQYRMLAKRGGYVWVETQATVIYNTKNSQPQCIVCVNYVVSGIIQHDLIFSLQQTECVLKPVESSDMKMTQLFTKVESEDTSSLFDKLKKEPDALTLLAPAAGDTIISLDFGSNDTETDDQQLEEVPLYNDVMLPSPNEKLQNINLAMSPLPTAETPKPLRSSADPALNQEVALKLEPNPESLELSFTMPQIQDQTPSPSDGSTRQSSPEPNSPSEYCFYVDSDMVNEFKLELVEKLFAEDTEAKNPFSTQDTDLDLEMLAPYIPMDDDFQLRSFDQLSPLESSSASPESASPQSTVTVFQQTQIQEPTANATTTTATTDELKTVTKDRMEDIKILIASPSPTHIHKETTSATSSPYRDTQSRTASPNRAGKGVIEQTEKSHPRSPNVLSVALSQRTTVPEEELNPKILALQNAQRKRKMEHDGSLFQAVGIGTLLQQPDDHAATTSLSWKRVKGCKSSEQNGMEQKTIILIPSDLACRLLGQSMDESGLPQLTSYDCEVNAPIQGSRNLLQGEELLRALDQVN

COc1cccc([C@H](O)C2CCN(CCc3ccc(F)cc3)CC2)c1OC
active: [6] 27.4 µM | [18] 100 µM
not listed: [19] | [20]
inactive: all other assays above

C[C@]12CC[C@@H]3c4ccc(O)cc4CC[C@H]3[C@@H]1CCC2=O
not listed: [2] | [11] | [12] | [19] | [20]
inactive: all other assays above

Cc1c2ccccc2c(C)c2c1ccc1ccccc12
active: [4] 55.3 µM | [20] 2.42 µM | [12] 54.8 µM | [13] 52.4 µM | [14] 6.93 µM | [18] 53.4 µM
not listed: [1]
inactive: all other assays above

Oc1ccc2ccccc2c1
active: [3] 100 µM | [18] 77.3 µM and 100 µM
inactive: [2] | [3] | [4] | [5] | [6] | [7] | [8] | [9] | [10] | [20] | [12] | [13] | [14] | [15] | [16] | [17]

CC/C(=C(/CC)c1ccc(O)cc1)c1ccc(O)cc1
inactive: [1] | [2] | [3] | [4] | [5] | [6] | [7] | [8] | [9] | [10] | [13] | [14] | [15] | [16] | [17] | [18]
active: [1] 15.4 µM and 2.2 µM | [3] 11.1 µM | [8] 20 µM and 18.7 µM and 20.2 µM | [9] 15.2 µM [middle of 4 runs] | [10] 14.9 µM and 5.16 µM | [13] 11.1 µM | [14] 18.2 µM | [18] 11.1 µM and 16.2 µM and 5.89 µM

CCN(CC)C(=O)c1cc(S(=O)(=O)Cc2ccccc2)c(N2CCC(c3ccccc3)CC2)cc1N(CC)CCN(C)C
active: [6] 3.7 µM | [9] 3.7 µM | [20] 0.126 µM | [15] 0.926 µM
not listed: [1]
inactive: all other assays above

CCO[Si](CCCNC(N)=O)(OCC)OCC
active: [6] 6.4 µM
inactive: all other assays above

CCCCCCCCCCCC[N+](C)(C)C
active: [3] 16.6 µM and 15.3 µM | [9] 33.4 µM | [15] 26.1 µM and 25.6 µM
inactive: [2] | [4] | [5] | [6] | [7] | [8] | [9] | [19] | [10] | [11] | [12] | [13] | [14] | [16] | [17] | [18]

O=C1c2ccccc2C(=O)N1CCc1noc(-c2ccc(CN3CCCCCC3)s2)n1
active: [6] 51.2 µM | [9] 84.5 µM | [19] 24.1 µM
not listed: [2] | [11] | [20]
inactive: all other assays above

CC(C)(C)c1cc(/C=C2\SC(N)=NC2=O)cc(C(C)(C)C)c1O
active: [1] 8.2 µM | [3] 11 µM | [8] 20 µM | [9] 15 µM | [10] 14.5 µM | [20] 1.2 µM | [15] 18.2 µM | [18] 16.3 µM
not listed: [11] | [19]
inactive: all other assays above

CC(C)(C)c1csc(-c2cc3cc(OCc4ccccc4CC(=O)O)ccc3o2)n1
active: [3] 33.4 µM | [8] 62.7 µM | [9] 43.8 µM | [10] 7.32 µM | [11] 33.4 µM | [15] 6.91 µM | [17] 6.62 µM
not listed: [12] | [20]
inactive: all other assays above

O=C(O)Cc1cc(I)c(Oc2ccc(O)c(I)c2)c(I)c1
active: [8] 170 µM [middle of 4 runs] | [9] 80.5 µM [middle of 4 runs] | [20] 26.3 µM and 26.1 µM and 7.66 µM | [12] 34.9 µM [middle of 4 runs] | [15] 11.4 µM | [18] 51.2 µM
inactive: [1] | [2] | [3] | [4] | [5] | [7] | [19] | [10] | [13] | [14] | [15] | [16] | [17] | [18]
